Laboratory results published in the supplement of paper PMC10849652.
The full data set covers some 7,900 targets. This sample favours those with a hit. About 0.6% of all pairs of compound and target were hits.

Key:
Test in all cases: log2 fold change, soluble protein after heating vs DMSO (PISA); higher = thermal stabilisation; K562 cells, 10 uM, 30 min; active = over 0.2 and 3.5 SD of the protein, either way, in both replicates (recomputed)
IRAK-1-4 Inhibitor I = compound: C1COCCN1CCN2C3=CC=CC=C3N=C2NC(=O)C4=CC(=CC=C4)[N+](=O)[O-] [IRAK-1-4 Inhibitor I]
Procedure, shortened: (§1)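 K562 cells at 2×10^6 cells/mL were given 10 μM compound for 30 min. Aliquots then went through 3 min of heating across 48°C-58°C, were pooled, and were extracted in PBS with 0.5% NP-40 at 4°C, and the supernatant after 21,000xg for 90 min was quantified by TMTpro 16plex LC-MS/MS with channel sums equalised. Thermal stability relative to control samples, from duplicates, is given as log2 fold change.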

ibrutinib = compound: C=CC(=O)N1CCC[C@@H](n2nc(-c3ccc(Oc4ccccc4)cc3)c3c(N)ncnc32)C1 [ibrutinib]
Procedure, shortened: as §1

[1] = compound: CC(=O)c1cnc2ccc(-c3cc(Cl)c(O)c(Cl)c3)nc2c1N[C@H]1CC[C@H](CN(C)C)CC1
Procedure, shortened: as §1

ralimetinib = compound: CC(C)(C)Cn1c(N)nc2ccc(-c3[nH]c(C(C)(C)C)nc3-c3ccc(F)cc3)nc21 [ralimetinib]
Procedure, shortened: as §1

[2] = compound: CC(C)C1=C2N=C(C=C(N2N=C1)NCC3=CC=CC=C3)NCCCCCCN
Procedure, shortened: as §1

[3] = compound: CC(C)C[C@@H](C=O)NC(=O)[C@H](CC(C)C)NC(=O)[C@H](CC(C)C)NC(=O)OCc1ccccc1
Procedure, shortened: as §1

pinometostat = compound: CC(C)N(C[C@H]1O[C@@H](n2cnc3c(N)ncnc32)[C@H](O)[C@@H]1O)[C@H]1C[C@@H](CCc2nc3cc(C(C)(C)C)ccc3[nH]2)C1 [pinometostat]
Procedure, shortened: as §1

[4] = compound: CC1=C(C(CC(=O)N1)C2=CC=C(C=C2)C(F)(F)F)C(=O)NC3=C(C=C4C(=C3)C=NN4)F
Procedure, shortened: as §1

[5] = compound: CC1=C(C2=C(C=C1)C(=O)C3=CC=CC=C3N2CCCN)C
Procedure, shortened: as §1

[6] = compound: CC(C)(O)CC(=O)NCCn1ccc2ncnc(Nc3ccc(Oc4cccc(C(F)(F)F)c4)c(Cl)c3)c21
Procedure, shortened: as §1

Measured: log2 fold change

UNC119B (UniProt A6NIH7)
inactive: IRAK-1-4 Inhibitor I 0.113 | ibrutinib 0.08 | [1] 0.028 | ralimetinib 0.014 | [2] 0.272 | [3] 0.088 | pinometostat 0.126 | [4] -0.048 | [5] -0.047

TMEM63B (UniProt Q5T3F8)
inactive: IRAK-1-4 Inhibitor I -0.01 | ibrutinib -0.055 | [1] -0.002 | ralimetinib -0.034 | [6] 0.011 | [2] -0.157 | [3] -0.01 | pinometostat 0.041 | [4] 0.027 | [5] 0.054

WASHC5 (UniProt Q12768)
Chain of UniProt Q12768 (Q12768 whole entry, looked up): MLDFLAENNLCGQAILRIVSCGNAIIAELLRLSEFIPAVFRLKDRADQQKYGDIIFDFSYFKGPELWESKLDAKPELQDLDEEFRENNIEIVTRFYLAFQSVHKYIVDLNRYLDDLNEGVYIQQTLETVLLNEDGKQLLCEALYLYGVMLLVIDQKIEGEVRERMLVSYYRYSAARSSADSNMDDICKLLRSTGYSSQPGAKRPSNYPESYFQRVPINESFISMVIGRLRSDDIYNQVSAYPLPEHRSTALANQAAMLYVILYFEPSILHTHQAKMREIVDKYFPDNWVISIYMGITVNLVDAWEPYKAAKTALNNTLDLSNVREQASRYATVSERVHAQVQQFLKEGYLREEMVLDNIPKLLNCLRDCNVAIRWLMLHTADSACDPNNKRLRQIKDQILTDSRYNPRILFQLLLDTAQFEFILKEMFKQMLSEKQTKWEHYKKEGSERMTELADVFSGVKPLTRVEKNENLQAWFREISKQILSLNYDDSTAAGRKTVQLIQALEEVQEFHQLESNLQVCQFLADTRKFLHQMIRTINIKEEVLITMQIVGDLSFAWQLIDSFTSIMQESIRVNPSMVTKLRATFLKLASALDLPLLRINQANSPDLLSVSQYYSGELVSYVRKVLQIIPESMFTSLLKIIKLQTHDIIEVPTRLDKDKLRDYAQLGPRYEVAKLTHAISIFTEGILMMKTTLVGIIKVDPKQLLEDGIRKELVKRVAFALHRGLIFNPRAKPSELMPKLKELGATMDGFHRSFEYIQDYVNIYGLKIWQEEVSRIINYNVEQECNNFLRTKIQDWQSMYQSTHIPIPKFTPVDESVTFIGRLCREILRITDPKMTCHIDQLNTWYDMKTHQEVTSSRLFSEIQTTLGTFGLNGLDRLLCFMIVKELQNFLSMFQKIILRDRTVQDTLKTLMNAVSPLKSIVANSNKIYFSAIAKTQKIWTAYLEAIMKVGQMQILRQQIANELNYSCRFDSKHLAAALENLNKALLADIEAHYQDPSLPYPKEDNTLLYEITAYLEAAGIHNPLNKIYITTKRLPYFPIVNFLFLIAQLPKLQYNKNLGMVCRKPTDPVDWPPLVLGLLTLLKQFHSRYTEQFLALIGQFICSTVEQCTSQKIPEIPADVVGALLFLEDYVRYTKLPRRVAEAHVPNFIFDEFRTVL
inactive: IRAK-1-4 Inhibitor I -0.042 | ibrutinib 0.007 | [1] -0.024 | ralimetinib 0.072 | [6] -0.116 | [3] 0.003 | pinometostat 0.067 | [4] -0.049 | [5] -0.014
active: [2] -0.277

TP53BP1 isoform 2 (UniProt Q12888)
active: [5] -0.337
inactive: IRAK-1-4 Inhibitor I -0.059 | ibrutinib -0.046 | [1] -0.002 | ralimetinib 0.056 | [6] -0.024 | [2] -0.089 | [3] 0.019 | pinometostat 0.021 | [4] 0.003

TSC2 (UniProt P49815)
inactive: IRAK-1-4 Inhibitor I -0.045 | ibrutinib 0.028 | [1] 0.05 | ralimetinib 0.091 | [6] -0.001 | [2] 0.103 | [3] 0.056 | pinometostat 0.085 | [5] 0.105

WARS1 (UniProt G3V5U1)
inactive: IRAK-1-4 Inhibitor I 0.01 | ibrutinib -0.158 | [6] 0.156 | pinometostat 0.031

TOM1L2 (UniProt Q6ZVM7)
Chain of UniProt Q6ZVM7 (Q6ZVM7 whole entry, looked up): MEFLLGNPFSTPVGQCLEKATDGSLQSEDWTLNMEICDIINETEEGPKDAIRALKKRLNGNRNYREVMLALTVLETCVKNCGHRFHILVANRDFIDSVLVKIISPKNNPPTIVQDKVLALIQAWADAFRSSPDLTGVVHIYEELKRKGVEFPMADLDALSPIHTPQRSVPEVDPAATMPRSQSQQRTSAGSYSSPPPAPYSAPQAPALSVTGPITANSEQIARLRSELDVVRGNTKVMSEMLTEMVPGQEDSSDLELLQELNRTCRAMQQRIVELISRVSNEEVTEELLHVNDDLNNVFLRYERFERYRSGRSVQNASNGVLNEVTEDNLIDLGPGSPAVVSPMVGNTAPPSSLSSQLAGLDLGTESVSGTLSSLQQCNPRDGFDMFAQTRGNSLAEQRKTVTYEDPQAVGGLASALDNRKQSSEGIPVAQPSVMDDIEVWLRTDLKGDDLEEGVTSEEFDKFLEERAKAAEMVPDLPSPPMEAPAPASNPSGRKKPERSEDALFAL
inactive: IRAK-1-4 Inhibitor I -0.049 | [1] -0.031 | [6] -0.089 | [2] 0.049 | pinometostat 0.036 | [4] -0.012

TRIM5 (UniProt Q9C035)
inactive: [1] 0 | ralimetinib 0.094 | [6] -0.045 | [2] -0.176 | [3] 0.391 | [5] 0.047

XAB2 (UniProt Q9HCS7)
inactive: IRAK-1-4 Inhibitor I -0.036 | ralimetinib 0.14 | [6] -0.138 | [3] -0.041 | pinometostat 0.181

TRIM23 (UniProt P36406)
Chain of UniProt P36406 (P36406 whole entry, looked up): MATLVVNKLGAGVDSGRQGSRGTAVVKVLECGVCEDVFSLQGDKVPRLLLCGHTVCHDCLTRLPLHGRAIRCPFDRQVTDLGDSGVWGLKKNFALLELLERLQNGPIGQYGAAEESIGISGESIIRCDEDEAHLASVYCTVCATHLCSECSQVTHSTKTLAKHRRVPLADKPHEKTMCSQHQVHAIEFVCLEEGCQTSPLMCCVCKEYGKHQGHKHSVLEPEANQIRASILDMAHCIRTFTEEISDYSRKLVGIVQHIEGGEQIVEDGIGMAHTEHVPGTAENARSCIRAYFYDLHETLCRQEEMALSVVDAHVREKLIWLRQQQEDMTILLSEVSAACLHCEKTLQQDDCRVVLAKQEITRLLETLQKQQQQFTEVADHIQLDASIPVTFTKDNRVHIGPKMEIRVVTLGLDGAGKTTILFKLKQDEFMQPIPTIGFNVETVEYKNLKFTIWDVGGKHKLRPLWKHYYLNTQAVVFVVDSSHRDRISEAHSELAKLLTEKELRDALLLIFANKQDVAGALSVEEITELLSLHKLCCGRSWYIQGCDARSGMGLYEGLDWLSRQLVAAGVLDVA
inactive: IRAK-1-4 Inhibitor I 0.064 | ibrutinib 0.072 | ralimetinib -0.034 | [2] 0.146 | [3] -0.019 | pinometostat -0.024 | [4] -0.044 | [5] 0.242

TOM1 (UniProt O60784)
inactive: IRAK-1-4 Inhibitor I 0.058 | ibrutinib 0.093 | [6] -0.087 | [2] -0.22 | pinometostat -0.032 | [5] -0.236

ULBP1 (UniProt Q9BZM6)
inactive: [1] -0.038 | ralimetinib -0.058 | [6] -0.132 | [2] 0.112 | [3] 0.006 | [5] 0.009

XRCC1 (UniProt P18887)
inactive: IRAK-1-4 Inhibitor I 0.13 | [1] 0.027 | ralimetinib -0.115 | [6] -0.368 | [2] -0.066 | [3] 0.432 | pinometostat 0.41 | [5] -0.047

VPS72 isoform 2 (UniProt Q15906)
active: [5] -0.473
inactive: ibrutinib 0.119 | [1] 0.033 | ralimetinib -0.122 | [6] -0.177 | [2] 0.133 | [3] -0.117 | [4] -0.092

TRPT1 isoform 4 (UniProt Q86TN4)
Chain of UniProt Q86TN4 (Q86TN4 whole entry, looked up): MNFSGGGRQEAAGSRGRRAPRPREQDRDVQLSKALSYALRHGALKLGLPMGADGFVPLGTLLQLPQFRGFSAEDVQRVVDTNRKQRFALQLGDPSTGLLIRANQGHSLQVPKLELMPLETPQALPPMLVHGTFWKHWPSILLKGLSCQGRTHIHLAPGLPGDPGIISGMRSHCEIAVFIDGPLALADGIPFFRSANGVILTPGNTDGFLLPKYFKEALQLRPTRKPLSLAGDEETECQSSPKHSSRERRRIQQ
inactive: IRAK-1-4 Inhibitor I 0.11 | [1] -0.057 | ralimetinib 0.011 | [2] -0.054 | [3] 0.074 | pinometostat 0.033

UTP20 (UniProt O75691)
inactive: [6] -0.172 | [2] 0.081 | [5] 0

UBXN8 (UniProt O00124)
inactive: ibrutinib 0.077 | [1] 0.039 | ralimetinib 0.211 | [6] 0.138 | [3] -0.227 | [5] 0.259

UFM1 isoform 2 (UniProt P61960)
inactive: ibrutinib 0.025 | [1] 0.052 | [6] 0.018 | [2] -0.013 | [4] 0.026 | [5] 0.035

TTC26
inactive: ibrutinib 0.035 | ralimetinib 0.204 | [3] -0.211 | [5] 0.062

UBAP2L (UniProt F8W726)
inactive: ibrutinib 0.017 | [2] -0.002 | [4] 0.145 | [5] 0.136

TRIQK (UniProt Q629K1)
Chain of UniProt Q629K1 (Q629K1 whole entry, looked up): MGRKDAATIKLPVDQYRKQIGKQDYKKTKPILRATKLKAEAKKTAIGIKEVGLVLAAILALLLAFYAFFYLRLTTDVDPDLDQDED
inactive: IRAK-1-4 Inhibitor I -0.059 | ibrutinib 0.007 | ralimetinib -0.011 | [6] -0.054 | [3] -0.004 | pinometostat 0.104 | [5] 0.114

WDR4 isoform 3 (UniProt P57081)
inactive: ibrutinib -0.157 | [6] -0.126

WARS1 (UniProt G3V227)
inactive: ibrutinib 0.03 | [1] -0.022 | [6] 0.259 | [5] -0.048

TMEM219 (UniProt Q86XT9)
inactive: ibrutinib 0.115 | [1] 0.083 | [6] -0.015 | [2] 0.007 | [4] 0.031 | [5] -0.134

WARS1 (UniProt G3V339)
inactive: [6] 0.044

UBE2D1 (UniProt P51668)
Chain of UniProt P51668 (P51668 whole entry, looked up): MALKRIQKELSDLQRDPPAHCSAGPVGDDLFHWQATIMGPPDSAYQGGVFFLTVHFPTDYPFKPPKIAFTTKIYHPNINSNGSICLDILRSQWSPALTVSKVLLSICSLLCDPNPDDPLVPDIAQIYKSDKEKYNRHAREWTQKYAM
inactive: ibrutinib 0.007 | [1] 0.005 | ralimetinib 0.003 | [2] -0.203 | [3] -0.058 | [4] 0.028 | [5] 0.117

TSPAN13 (UniProt O95857)
inactive: ibrutinib 0.175 | ralimetinib -0.149 | [6] 0.151 | [2] -0.198 | [3] 0.018 | [4] 0.113 | [5] 0.065

WARS1 (UniProt G3V3P2)
inactive: ibrutinib -0.036

TXNRD1 isoform 7 (UniProt Q16881)
inactive: ibrutinib -0.209 | [6] -0.069 | [2] -0.01

TMEM8A (UniProt Q9HCN3)
inactive: ibrutinib 0.06 | ralimetinib -0.131 | [3] -0.036 | [4] 0.007 | [5] 0.044
active: [2] -0.445

TUBA4A (UniProt C9JJQ8)
inactive: IRAK-1-4 Inhibitor I -0.203 | ibrutinib -0.076 | pinometostat -0.121 | [5] -0.042

UBXN10 (UniProt Q96LJ8)
inactive: IRAK-1-4 Inhibitor I 0.027 | ibrutinib 0.054 | ralimetinib -0.045 | [6] -0.145 | [2] -0.017 | [3] 0.038 | pinometostat 0.058 | [4] 0.026 | [5] 0.085

TUT4 (UniProt Q5TAX3)
Chain of UniProt Q5TAX3 (Q5TAX3 whole entry, looked up): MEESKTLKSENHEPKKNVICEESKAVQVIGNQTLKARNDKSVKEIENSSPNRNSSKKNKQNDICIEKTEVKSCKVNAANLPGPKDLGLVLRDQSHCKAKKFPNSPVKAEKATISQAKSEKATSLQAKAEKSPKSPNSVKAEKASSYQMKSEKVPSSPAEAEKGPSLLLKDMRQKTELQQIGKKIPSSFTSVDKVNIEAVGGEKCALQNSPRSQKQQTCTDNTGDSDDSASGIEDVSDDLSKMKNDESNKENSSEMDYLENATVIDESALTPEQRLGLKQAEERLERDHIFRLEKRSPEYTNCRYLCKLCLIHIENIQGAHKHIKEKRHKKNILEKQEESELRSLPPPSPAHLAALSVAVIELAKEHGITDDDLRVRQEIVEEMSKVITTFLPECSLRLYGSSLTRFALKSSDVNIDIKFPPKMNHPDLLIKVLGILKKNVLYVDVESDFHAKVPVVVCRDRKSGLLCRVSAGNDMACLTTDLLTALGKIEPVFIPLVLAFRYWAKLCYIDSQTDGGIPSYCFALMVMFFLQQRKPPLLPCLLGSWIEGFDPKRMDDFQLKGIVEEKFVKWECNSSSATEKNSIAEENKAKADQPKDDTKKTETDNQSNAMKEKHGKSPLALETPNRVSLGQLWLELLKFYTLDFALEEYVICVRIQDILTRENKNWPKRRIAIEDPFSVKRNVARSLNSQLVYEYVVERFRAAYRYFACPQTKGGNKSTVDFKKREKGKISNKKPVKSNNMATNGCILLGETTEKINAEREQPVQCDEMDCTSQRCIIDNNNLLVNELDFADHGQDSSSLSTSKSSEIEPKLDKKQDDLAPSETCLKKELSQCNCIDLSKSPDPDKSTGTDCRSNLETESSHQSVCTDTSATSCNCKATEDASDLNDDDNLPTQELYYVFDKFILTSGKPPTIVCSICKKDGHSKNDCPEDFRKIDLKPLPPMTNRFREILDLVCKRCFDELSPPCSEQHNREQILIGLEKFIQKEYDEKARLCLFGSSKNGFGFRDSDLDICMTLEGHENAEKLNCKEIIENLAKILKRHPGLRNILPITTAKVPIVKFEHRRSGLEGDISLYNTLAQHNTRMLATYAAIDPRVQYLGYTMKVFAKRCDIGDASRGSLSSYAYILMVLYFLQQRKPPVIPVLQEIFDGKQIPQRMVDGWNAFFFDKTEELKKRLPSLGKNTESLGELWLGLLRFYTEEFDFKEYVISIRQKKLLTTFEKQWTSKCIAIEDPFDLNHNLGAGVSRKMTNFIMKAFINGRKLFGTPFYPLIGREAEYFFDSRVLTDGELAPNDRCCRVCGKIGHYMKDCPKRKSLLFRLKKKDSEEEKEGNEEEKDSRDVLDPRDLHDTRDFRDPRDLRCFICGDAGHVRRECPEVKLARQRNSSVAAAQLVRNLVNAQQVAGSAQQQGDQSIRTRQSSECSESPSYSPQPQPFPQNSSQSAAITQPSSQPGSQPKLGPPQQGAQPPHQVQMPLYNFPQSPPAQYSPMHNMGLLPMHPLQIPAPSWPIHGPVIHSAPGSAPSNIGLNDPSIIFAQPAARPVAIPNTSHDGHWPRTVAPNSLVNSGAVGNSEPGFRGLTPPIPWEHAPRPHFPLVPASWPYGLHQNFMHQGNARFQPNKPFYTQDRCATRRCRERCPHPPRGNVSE
inactive: IRAK-1-4 Inhibitor I 0.078 | ibrutinib -0.029 | ralimetinib 0.07 | [6] 0 | [2] -0.219 | [3] 0.086 | pinometostat 0.059 | [4] 0.158 | [5] 0.104

TMEM104 (UniProt Q8NE00)
inactive: IRAK-1-4 Inhibitor I -0.039 | [1] 0.038 | ralimetinib -0.09 | [6] 0.009 | [3] 0.082 | pinometostat -0.106 | [4] 0.126
active: [2] -0.473

TVP23C (UniProt Q96ET8)
inactive: [1] 0.021 | [2] 0.011 | [5] 0.037

USP48 (UniProt Q86UV5)
inactive: ibrutinib -0.07 | [2] -0.246 | [4] 0.05

XIAP (UniProt P98170)
inactive: ibrutinib -0.076 | [1] -0.105 | [6] -0.157 | [2] -0.05 | [4] 0 | [5] -0.002

TMEM268 isoform 3 (UniProt Q5VZI3)
Chain of UniProt Q5VZI3 (Q5VZI3 whole entry, looked up): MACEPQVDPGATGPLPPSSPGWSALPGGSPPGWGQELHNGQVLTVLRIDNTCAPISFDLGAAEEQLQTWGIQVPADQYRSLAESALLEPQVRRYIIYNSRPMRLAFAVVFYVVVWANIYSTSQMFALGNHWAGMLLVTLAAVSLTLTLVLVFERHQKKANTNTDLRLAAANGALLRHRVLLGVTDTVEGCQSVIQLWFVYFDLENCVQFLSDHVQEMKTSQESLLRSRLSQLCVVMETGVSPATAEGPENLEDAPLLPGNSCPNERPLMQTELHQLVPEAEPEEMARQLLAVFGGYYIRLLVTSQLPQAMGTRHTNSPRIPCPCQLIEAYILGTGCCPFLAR
inactive: ibrutinib 0.036 | [1] -0.042 | ralimetinib -0.056 | [6] -0.334 | [2] -0.095 | [3] -0.016 | [4] -0.033 | [5] 0.014

VDAC1 (UniProt C9JI87)
inactive: [1] -0.091 | ralimetinib -0.506 | [6] -0.052 | [2] 0.009 | [3] -0.013 | [4] 0.21

VDAC1 (UniProt P21796)
Chain of UniProt P21796 (P21796 whole entry, looked up): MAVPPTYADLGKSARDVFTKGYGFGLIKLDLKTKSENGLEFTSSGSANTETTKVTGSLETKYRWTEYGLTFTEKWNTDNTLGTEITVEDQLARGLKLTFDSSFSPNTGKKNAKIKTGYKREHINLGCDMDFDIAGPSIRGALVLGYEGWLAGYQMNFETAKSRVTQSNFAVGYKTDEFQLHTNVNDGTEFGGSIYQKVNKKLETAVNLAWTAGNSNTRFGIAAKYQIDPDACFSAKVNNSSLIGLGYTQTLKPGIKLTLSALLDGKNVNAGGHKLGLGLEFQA
inactive: IRAK-1-4 Inhibitor I 0.07 | [1] 0.02 | ralimetinib -0.035 | [6] 0.021 | [2] 0.058 | [3] -0.039 | pinometostat -0.032 | [4] -0.009 | [5] -0.016

UBE2J2 isoform 3 (UniProt Q8N2K1)
inactive: ibrutinib 0.086 | [1] -0.017 | [6] -0.019 | [2] -0.185 | [5] 0.02

WDR46, A0A0G2JJL1
inactive: IRAK-1-4 Inhibitor I -0.153 | ibrutinib 0.054 | [6] 0.269 | [2] 0.003 | pinometostat 0.325 | [4] 0.005 | [5] -0.353
